Active and inactive are the calls of the source. Calls follow the shape of the full dose curve.
assay: qHTS assay to identify small molecule agonists of the sonic hedgehog signaling (Shh) pathway (AID 1259368); settings: NIH/3T3 Gli1-Luc reporter, luciferase, 24 h; series mostly up to 92.4 µM;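 also: NIH/3T3-derived 3T3Gli1-Luc cells carrying a stable Gli1-driven firefly luciferase reporter; nearly all actives have a fitted effect of over 15% in size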
Text: National Center for Advancing Translational Sciences [NCATS]
NIH Chemical Genomics Center [NCGC]
U.S. Environmental Protection Agency [EPA]
National Institutes of Environmental Health Sciences [NIEHS]
National Toxicology Program [NTP]
The sonic hedgehog (Shh) pathway is essential for normal embryonic development. Dysregulation of the Shh pathway can cause severe developmental defects in organs. Therefore chemicals that interfere with the pathway are potential developmental toxicants. A cell line designated 3T3Gli1-Luc (DMB/OARSA/CFSAN/FDA, Laurel, MD), a NIH/3T3 derived clone containing stably integrated Gli1-Luc reporter is used to detect chemical interference of the Shh pathway, by changes in the expression of the firefly Luc gene under the control of the Gli1 transcriptional response element. This cell line was used to screen Tox21 libraries for identifying and prioritizing the potential developmental toxicants that interfere Shh pathway.
3T3 Gli1-Luc cells were dispensed at 2,000 per well in 5uL of culture medium into white solid bottom 1536-well plates (Greiner Bio-One, Monroe, NC) using a Multidrop Combi (Thermo Scientific, Waltham, MA) dispenser. The assay plates were incubated at 37 C and 5% CO2 for 4hr, and then 23nL of compounds dissolved in DMSO and positive control were transferred using a Pintool station (Wako, San Diego, CA). The assay plates were incubated at 37C and 5% CO2 for 24hr. For luciferase read, 4uL of Amplite Luciferase reporter gene assay reagent (AAT Bioquest, Inc. Sunnyvale, CA) was added to each well of the assay plates using Flying Reagent Dispenser (FRD, Aurora Discovery, San Diego, CA) and incubated at room temperature for 30min. The luminescence signal was measured using a ViewLux plate reader (Perkin Elmer, Shelton, CT).

Compound	outcome
O=C1CN=C(c2ccccc2)c2cc([N+](=O)[O-])ccc2N1	inactive
Oc1c(Cl)cccc1Cl	inactive
CC(C=O)Cc1ccc2c(c1)OCO2 (stereo not given)	inactive
N#CC(Cl)(Cl)Cl	inactive
CC(=O)Nc1cc([As](=O)(O)O)ccc1O	inactive
COC(=O)C(c1ccccc1)C1CCCCN1 (stereo not given)	inactive
ClC(Br)Br	inactive
CC(C)(C)OC(=O)c1ncn2c1[C@@H]1CCCN1C(=O)c1c(Br)cccc1-2	inactive
O=[N+]([O-])c1ccc(CBr)cc1	inactive
Nc1c(Br)cc([N+](=O)[O-])cc1[N+](=O)[O-]	inactive
CCOP(=S)(OCC)Oc1ncn(-c2ccccc2)n1	inactive
ClCCOCOCCCl	inactive
CC1=NNC(=O)N(/N=C/c2cccnc2)C1	inactive
O=C1OC(c2ccc(O)c(S(=O)(=O)O)c2)(c2ccc(O)c(S(=O)(=O)O)c2)c2c(Br)c(Br)c(Br)c(Br)c21	inactive
CCOP(=S)(OCC)Oc1cc(-c2ccccc2)on1	inactive
N#CC(O)c1ccccc1 (stereo not given)	inactive
CSc1nc(N=[N+]=[N-])nc(NC(C)C)n1	inactive
CN1CCC(N(Cc2ccccc2)c2ccccc2)CC1	inactive
CC1COC2(c3ccccc3Cl)c3cc(Cl)ccc3NC(=O)CN12 (stereo not given)	inactive
O=NN1CCN(N=O)CC1	inactive

Compound	outcome
CC1(C)C(=O)NC(=O)NC1=O	inactive
CC(C(O)c1ccccc1)N(C)C/C=C/c1ccccc1 (stereo not given)	inactive
ClC(Cl)Br	inactive
C=C(C)[C@@H]1CC=C(C=O)CC1	inactive
CCC/C(=N\OCC)C1=C(O)CC(CC(C)SCC)CC1=O (stereo not given)	inactive
CC(=O)CCc1ccc2c(c1)OCO2	inactive
CCC(C)n1c(=O)[nH]c(C)c(Br)c1=O (stereo not given)	inactive
CC1=C(C(=O)Nc2ccccc2)S(=O)(=O)CCO1	inactive
CC(C)CC#N	inactive
ClC(Cl)C(Cl)Cl	inactive
CC(C)(C)NCC(O)c1cc(Cl)c(N)c(Cl)c1 (stereo not given)	inactive
O=C(O)C(Br)CBr (stereo not given)	inactive
O=C(Nc1ccccc1)N(Cc1ccc(Cl)cc1)C1CCCC1	inactive
CN(N=O)C(N)=O	inactive
CCOP(=S)(OCC)SCSc1ccc(Cl)cc1	inactive
CCc1cc2c(s1)-n1c(C)nnc1CN=C2c1ccccc1Cl	inactive
N#CCNCC#N	inactive
CCN(CC)C(C)C(=O)c1ccccc1 (stereo not given)	inactive
O=[N+]([O-])c1cccc2c([N+](=O)[O-])cccc12	inactive
CCCCOC(=O)c1ccccc1N	inactive

From PubChem BioAssay (Tox21)
